# Results: PubChem BioAssay (NCI)
# About 83,000 compounds went through this panel and 20% of them were active in at least one assay; those are over-represented in the sample as a whole.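 Single-dose data. Exposure time 48 hours. Values below 10 considered active.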 A number with no mark means an inactive call. Active and inactive are the calls of the source.
# Legend:
# Assay in all cases: NCI-60 one-dose screen, 48 h (100 = growth as untreated, 0 = no growth, -100 = all killed)
# Conditions in all cases: 10 µM unless noted
# [1] = tested on: NCI-H23 lung
# [2] = tested on: NCI-H226 lung
# [3] = tested on: NCI-H322M lung
# [4] = tested on: HOP-62 NSCLC
# [5] = tested on: NCI-H460 lung
# [6] = tested on: NCI-H522 lung
# [7] = tested on: A549/ATCC NSCLC
# [8] = tested on: 786-0 renal
# [9] = tested on: COLO 205 colon
SMILES,growth [1],growth [2],growth [3],growth [4],growth [5],growth [6],growth [7],growth [8],growth [9]
Clc1cccc(-c2cc(-c3ccc4c(c3)OCCO4)[nH]n2)c1,40% [25 µM],34.8% [25 µM],37.2% [25 µM],26.6% [25 µM],12.1% [25 µM],0.794% [25 µM] (active),41.2% [25 µM],56.8% [25 µM],11.9% [25 µM]
COc1cc(-c2nn(-c3cccc(NC(=O)c4ccc(N5CCOCC5)c(C(F)(F)F)c4)c3)cc2-c2ccncc2)ccc1Cl,15.6%,42.5%,54.2%,29.5%,5.02% (active),0.2% (active),3.58% (active),-3.26% (active),-43.4% (active)
CCOC(=O)C1C(=O)C=C(c2ccc(OC)cc2)CC1c1sc(N(C)Cc2ccccc2)nc1Cl (stereo not given),77.7%,82.6%,76.1%,81.6%,82.8%,68.7%,,84.6%,
CCCCCCCCCCCCNC(=O)[C@H]1CSC(c2cc(Br)cs2)N1 (stereo not given in full),18.1%,10.4%,54%,-97.5% (active),-48.4% (active),-1.62% (active),71%,38.3%,
N[C@H]1CN(C(=O)c2cc3cc(Br)c(F)c(F)c3[nH]2)C[C@@H]1O,96.3%,83.7%,89.5%,99.9%,107%,95.1%,101%,86.2%,118%
COc1cc(-c2nc(-c3nc4ccc(Cl)cc4[nH]3)cc3c2[nH]c2ccccc23)cc(OC)c1OC,71.5%,73.2%,82.9%,83.7%,73.8%,39.7%,59.2%,81%,84.6%
O=c1[nH]c(Nc2ccc(S(=O)(=O)O)cc2)nc2nc(Nc3ccc(NC(=S)Nc4ccccc4)cc3)nc(-c3ccc(O)cc3O)c12,102%,88.6%,125%,109%,105%,91.9%,110%,104%,119%
C=C(C)[C@@H]1C[C@@H]2Cc3cc(Cl)ccc3N1O2,99.8%,101%,111%,93.4%,102%,116%,95.4%,102%,105%
COc1cc(Cn2cc3c(c2)-c2oncc2CC3)cc(OC)c1OC,15.7%,17.7%,-2.65% (active),42.1%,3.87% (active),-20% (active),29.6%,12.8%,-67.2% (active)
COc1ccc(/C=C2/C(=O)NC(SCC(=O)N3CCN(c4cc5c(cc4F)c(=O)c(C(=O)O)cn5C4CC4)CC3)=NC2N)cc1OC (stereo not given),102%,98.5%,111%,110%,107%,99%,107%,102%,113%
COc1cccc(/C=C2\Oc3cc(OCCCN4CCCC4)ccc3C2=O)c1OC,96.8%,86%,92.8%,97.7%,96.2%,91.5%,,98.5%,105%
O=C(Nc1ccc(NCCN2CCOCC2)nc1)c1ccc([N+](=O)[O-])cc1,100%,109%,107%,103%,110%,95.2%,98.3%,104%,110%
CCN1CCN(CC(=O)N2c3cccc4cccc(c34)N(C(=O)CN3CCN(CC)CC3)C2c2cn(-c3ccccc3)nc2-c2cccc([N+](=O)[O-])c2)CC1,13.7%,-28.3% (active),25.3%,0.226% (active),-37.9% (active),-64.7% (active),12.9%,,-66.9% (active)
c1ccc(-c2nnc(-c3ccccn3)s2)nc1,79.6%,96.8%,117%,80.4%,102%,96.1%,102%,78.9%,109%
COc1cc(NCCCCCN)c2ncccc2c1,100%,112%,122%,102%,117%,137%,105%,119%,119%
